Screening data: PubChem BioAssay, several laboratories
Shown are actives, neighbours in structure and some others; about 3.8% of the full set was active somewhere.
CR mimetic SO = yeast age-related superoxide inhibition as caloric restriction mimetic. S. cerevisiae aged cells, superoxide DHE fluorescence; active compounds read low. superoxide response (% of plate mean), % at 10 µM. 330,000 compounds, 0.18% hits;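 active = superoxide response under a set limit, about three screen SD below normal, cut at about 65% in these data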;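 note: yeast aged for seven days with compound at 30 °C before DHE staining; 100% = average MFI of all compound-treated wells on the plate with controls excluded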
NALP3 yeast inh = blocks the NALP3 inflammasome reconstituted in yeast; inhibition, % at 10 µM; Yeast reconstituted NLRP3/ASC/caspase-1, beta-gal luminescence, 24 h; 330,000 compounds, 0.39% hits;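 active = inhibition of 50% or more; inactive = inhibition below 50%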;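 note: plate controls were induced DMSO wells for no effect and uninduced yeast grown without galactose for full effect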
tim23-1 inh = inhibits growth of tim23-1 mutant yeast | S. cerevisiae tim23-1 growth, BacTiter-Glo luminescence, 24 h | inhibition, % at 20 µM | 330,000 compounds, 1.3% hits;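 active = growth inhibition of the mutant yeast at or above 50%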;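 note: temperature-sensitive mutant grown at 25 °C; plate controls were DMSO-treated mutant yeast for no effect and medium wells lacking yeast for full effect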
tim10-1 inh = inhibits growth of tim10-1 mutant yeast; S. cerevisiae tim10-1 ts strain growth, BacTiter-Glo, 24 h; inhibition, % at 20 µM; 330,000 compounds, 2.2% hits;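 active = inhibition of at least 40%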;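 note: mutant grown at 25 °C; 0% = DMSO wells with yeast and 100% = wells holding no yeast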
TIM10 inh = TIM10 yeast growth inhibition | S. cerevisiae TIM10 strain growth, BacTiter-Glo luminescence, 24 h | inhibition, % at 10 µM | 330,000 compounds, 1.4% hits | AID 463195;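 active = inhibition of 40% or more at the single tested concentration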;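 note: wild-type TIM10 isogenic control strain grown at permissive 25 °C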
tim10-1 confirm = tim10-1 yeast growth inhibition, confirmed; shares compounds with tim10-1 inh; 7,400 compounds, 56% hits; AID 463213; S. cerevisiae tim10-1 ts strain growth, BacTiter-Glo, 24 h; inhibition, % at 20 µM;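 active = inhibition of yeast growth at or above a set limit in either of two repeat tests at 20 µM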;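 note: tim10-1 mutant grown at permissive 25 °C to find synthetic lethal compounds; 0% = DMSO yeast wells and 100% = medium wells without yeast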
tim10 confirm = TIM10 yeast growth inhibition, confirmed. shares compounds with TIM10 inh. S. cerevisiae tim10 strain growth, BacTiter-Glo luminescence, 24 h. inhibition, % at 10 µM. 4,600 compounds, 63% hits. AID 463215;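 active = inhibition of yeast growth at or above a set limit in either of two replicates at 10 µM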;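 note: this counterscreen used the strain with wild-type TIM10; 0% = yeast with DMSO and 100% = medium wells lacking yeast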
tim23-1 confirm = tim23-1 yeast growth inhibition, confirmed; inhibition, % at 20 µM; S. cerevisiae tim23-1 growth, BacTiter-Glo luminescence, 24 h; 4,400 compounds, 83% hits; shares compounds with tim23-1 inh;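 active = inhibition above about 39% in either of two replicate wells at 20 µM, limit read from the data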;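 note: temperature-sensitive tim23-1 mutant grown at 25 °C; 0% = DMSO wells with yeast and 100% = medium wells without yeast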
Starred values were filed as active, the others as inactive; · = not tested or not shown.

SMILES	CR mimetic SO	NALP3 yeast inh	tim23-1 inh	tim10-1 inh	TIM10 inh	tim10-1 confirm	tim23-1 confirm	others
CCn1c(=O)n(CC)c2cc(N)ccc21	98.5	18.0	-4.4	-10.2	10.9	·	·
CCCN(CCC)C(=O)c1cc([N+](=O)[O-])cc2c1-c1ccc([N+](=O)[O-])cc1C2=C(C#N)C#N	109.2	7.5	74.2*	66.7*	10.9	67.2*	74.8*
COc1cccc(/C=C2\SC(=S)N(CCCC(=O)N3CCCCC3CCO)C2=O)c1 (configuration not stated)	96.6	10.1	52.5*	49.6*	18.9	20.1	54.9*
O=C1/C(=C/c2ccccc2)CCCc2ccccc21	100.2	41.7	17.0	20.1	29.5	·	·
COc1ccc2cc(-c3ccccc3)ncc2c1	90.2	47.0	8.2	-20.3	-4.6	·	·
CC(C)n1nc(C(=O)Nc2nnc(C3CC3)s2)c2ccccc2c1=O	98.9	4.4	31.0	14.6	14.8	·	·
CCn1c(P(C)(=O)O)nc2cc(NC(=O)c3ccccc3Cl)ccc21	104.9	7.8	16.7	3.0	-0.9	·	·
Nc1nonc1-n1nnc(C(=O)N/N=C/c2ccoc2)c1CSc1ccc(Cl)cc1	117.9	6.2	16.3	12.6	17.1	·	·
Cc1ccc(-c2cc(-c3ccc(F)cc3)n[nH]2)c(O)c1	111.0	24.8	60.9*	40.6*	22.6	45.5*	51.0*
